Sampled rows, rich in hits. Any-hit rate of the full collection: about 4.9%.
SKKanGAS inh: blocks kanamycin growth of S. pyogenes SKKanGAS strain; BacTiter-Glo, 6 h; inhibition, % at 7.5 µM; 300,000 compounds, 1.3% hits;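 active = mean replicate score, as percent of positive control median, at least 50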;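 note: strain carries kanamycin resistance gene driven by streptokinase promoter and grows in 40 µg/ml kanamycin; loss of luminescence reflects streptokinase promoter inhibition or plain growth inhibition; 0% = median of DMSO wells and 100% = positive control at its reference dose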
TIM10 inh: TIM10 yeast growth inhibition; S. cerevisiae TIM10 strain growth, BacTiter-Glo luminescence, 24 h; inhibition, % at 10 µM; 330,000 compounds, 1.4% hits; AID 463195;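 active = inhibition of 40% or more at the single tested concentration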;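 note: wild-type TIM10 isogenic control strain grown at permissive 25 °C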
NALP3 yeast inh: blocks the NALP3 inflammasome reconstituted in yeast | inhibition, % at 10 µM | Yeast reconstituted NLRP3/ASC/caspase-1, beta-gal luminescence, 24 h | AID 2825 | 330,000 compounds, 0.39% hits;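 active = inhibition of 50% or more; inactive = inhibition below 50%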;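 note: plate controls were induced DMSO wells for no effect and uninduced yeast grown without galactose for full effect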
NALP1 inh: inhibitors of NALP1 inflammasome in yeast; S. cerevisiae NALP1/ASC/caspase-1 growth, X-gal OD620, 72 h; 280,000 compounds, 0.61% hits; AID 2071; inhibition, % at 10 µM; in the data active = inhibition mostly above about 24%, no sharp cut-off; inactive = mostly below about 32%
tim23-1 inh: tim23-1 yeast growth inhibition; S. cerevisiae tim23-1 growth, BacTiter-Glo luminescence, 24 h; inhibition, % at 20 µM; 330,000 compounds, 1.3% hits; AID 463212;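 active = growth inhibition of the mutant yeast at or above 50%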;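 note: temperature-sensitive mutant grown at 25 °C; plate controls were DMSO-treated mutant yeast for no effect and medium wells lacking yeast for full effect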
tim10-1 inh: inhibits growth of tim10-1 mutant yeast | S. cerevisiae tim10-1 ts strain growth, BacTiter-Glo, 24 h | inhibition, % at 20 µM | 330,000 compounds, 2.2% hits | AID 463190;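 active = inhibition of at least 40%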;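 note: mutant grown at 25 °C; 0% = DMSO wells with yeast and 100% = wells holding no yeast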
NALP3 yeast conf: NALP3 inhibition confirmation in yeast. shares compounds with NALP3 yeast inh. yeast expressing human NALP3, luminescence. inhibition, % at 10 µM. 1,300 compounds, 81% hits. AID 435006; in the data active = inhibition above about 48%
Casp1-ASC yeast: active in yeast caspase-1-ASC counter-screen for NALP3 inhibitors; 1,000 compounds, 66% hits; yeast expressing Caspase-1-ASC, luminescence counter screen; shares compounds with NALP3 yeast inh; inhibition, % at 10 µM
NALP3 yeast rt: yeast NALP3 inhibition, confirmed on retest; shares compounds with NALP3 yeast inh; yeast expressing human NALP3, luminescence read-out; inhibition, % at 10 µM; 1,000 compounds, 53% hits; AID 488794
Starred values were filed as active, the others as inactive; ? = inconclusive; . = not tested or not shown. Cut-off read from the data, not from the text of the source, unless noted: active = inhibition above about 50%; inactive = the rest.

SMILES	SKKanGAS inh	TIM10 inh	NALP3 yeast inh	NALP1 inh	tim23-1 inh	tim10-1 inh	NALP3 yeast conf	Casp1-ASC yeast	NALP3 yeast rt
COc1ccccc1NC(=O)Nc1ncccc1C	1.5	-2.6	60.4*	25.8	21.3	-2.9	71.3*	.	.
O=C(Nc1ccc2c(c1)OCCO2)c1cc2ccccc2o1	-38.9	29.8	52.6*	17.7	29.8	2.3	68.7*	63.3*	73.0*
Cc1cccc(OCc2nc(C#N)c(N3CCCC3)o2)c1	-2.1	10.7	56.7*	0.6	23.7	12.1	46.5	64.5*	51.3*
C[C@]12CC[C@@H]3c4ccc(O)cc4CC[C@H]3[C@@H]1CCC2=O	-1.5	-55.6	36.5	32.6	2.9	-6.7	.	.	.
Cc1ccc(C)c(N(C(=O)c2snc(C(N)=O)c2N)C(C(=O)NCC2CCCO2)c2ccc(C)o2)c1 (stereo unspecified)	0.4	0.2	7.9	9.9	22.3	22.0	.	.	.
Cc1ccccc1NC(=O)Nc1ccccn1	0.4	-4.8	52.9*	12.9	4.5	-20.4	68.5*	46.8	33.1
CCc1ccc(/C=C2/C(=O)N(c3ccccc3)C(=S)N2CC(=O)OC)s1	-0.9	12.2	18.8	23.9	42.1	26.6	.	.	.
O=C(COC(=O)c1c(Cl)cccc1Cl)NCC1CCCO1 (stereo unspecified)	-14.4	-4.6	14.1	-2.8	-5.7	-2.6	.	.	.
CCCCCCCCNC(C)C(O)c1ccc(SC(C)C)cc1 (stereo unspecified)	0.2	-80.9	67.4*	78.5*	38.1	20.5	64.0*	52.3*	63.8*
CCOC(=O)c1c(NC(=O)CC2SC(=NC)N(C)C2=O)sc(C)c1C (stereo unspecified)	2.7	4.4	59.8*	11.6	10.8	4.7	59.1*	60.3*	43.4
CCOC(=O)CN1C(=O)S/C(=C/c2ccc(N3CCCCC3)o2)C1=O	-2.2	9.5	17.0	-9.9	25.7	32.3	.	.	.
COc1ccc(S(=O)(=O)Nc2cc(Sc3ncn[nH]3)c(O)c3ccccc23)cc1	.	.	.	-14.4	.	.	.	.	.
Cc1cc(C)n2ncc(-c3cccc(Br)c3)c2n1	-2.1	-5.3	50.5*	4.7	22.0	25.1	61.6*	31.0	24.4
Nc1nc(-c2ccccc2)nn1S(=O)(=O)c1ccccc1	-3.1	18.9	11.3	0.6	31.3	8.8	.	.	.
CN1C(=O)/C(=C/c2ccccc2F)Sc2ccc(C(=O)NCC3CCCO3)cc21 (stereo unspecified)	?	-10.6	11.3	20.7	15.6	29.0	.	.	.
COc1cc2c(cc1OC)CN(C(=O)C1CCCN1S(=O)(=O)c1ccc(F)cc1)CC2 (stereo unspecified)	-11.0	-5.2	9.0	20.6	15.5	26.1	.	.	.
COc1ccc(OC)c(S(=O)(=O)NCC(c2ccco2)N2CCc3ccccc3C2)c1 (stereo unspecified)	2.2	18.2	11.1	.	22.3	27.2	.	.	.
CCOc1ccc(/C=C2\CCCc3c2nc2ccccc2c3C(=O)O)cc1OC	5.6	8.1	21.7	7.5	23.4	1.9	.	.	.
Cc1ccc(NC(=O)CCCC(=O)O)c(-c2nc3ccccc3[nH]c2=O)c1	1.0	11.2	10.4	18.7	10.7	4.2	.	.	.
O=C(CCl)Nc1ccc(N2CCCCCC2)cc1	-3.2	8.0	59.8*	19.3	30.5	6.1	77.2*	76.0*	53.0*
CCCOc1ccc(-c2cn3ccccc3n2)cc1	-11.3	8.3	72.4*	4.9	39.6	-18.1	56.1*	88.0*	76.2*
CC(C)Cc1nc(SCc2cccnc2)c2c(=O)n(C)c(=O)n(C)c2n1	10.5	-0.7	59.8*	-10.8	34.8	13.2	63.6*	57.0*	42.2
Cc1cc(C)nc(SCC(=O)c2ccc(F)cc2F)n1	-20.6	-1.5	16.7	0.4	20.8	23.4	.	.	.
O=C1c2ccccc2CC1Sc1nnc(-c2ccncc2)o1 (stereo unspecified)	-0.7	-9.6	1.1	4.3	16.1	17.9	.	.	.
O=C(COC(=O)/C=C/c1ccc(C(F)(F)F)cc1)NC(=O)NCc1ccco1	.	-0.7	12.7	.	-11.1	-1.0	.	.	.
Cc1c(/C=N/O)c2ccccn2c1C(=O)c1ccc(F)cc1	-0.7	-11.8	61.9*	28.2	15.8	17.1	76.8*	48.5	44.3
O=S(=O)(c1ccccc1)N1CCN(c2ncccn2)CC1	4.5	5.8	20.5	5.4	22.7	8.8	.	.	.
COc1ccc(CCNC(=O)c2cn3ccc(C)cc3n2)cc1OC	-12.5	20.1	0.3	-6.4	9.6	-7.6	.	.	.

Bioassay records (PubChem)
